Screen size: about 310,000 compounds; about 14,000 (4.5%) showed an effect of 50% or more. The effect is printed as a negative number. The sample as a whole holds a higher share of strong results than the screen did.
Each compound was assayed against human ether-à-go-go-related gene (hERG) potassium channel (human, UniProt Q12809) (assay: primary screen, population patch clamp on CHO cells stably expressing hERG; higher = less effect of the substance).
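Also: peak tail current of the secondary pulse compared with the same well before compound.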

human ether-à-go-go-related gene (hERG) potassium channel, sequence (Q12809 whole entry, looked up): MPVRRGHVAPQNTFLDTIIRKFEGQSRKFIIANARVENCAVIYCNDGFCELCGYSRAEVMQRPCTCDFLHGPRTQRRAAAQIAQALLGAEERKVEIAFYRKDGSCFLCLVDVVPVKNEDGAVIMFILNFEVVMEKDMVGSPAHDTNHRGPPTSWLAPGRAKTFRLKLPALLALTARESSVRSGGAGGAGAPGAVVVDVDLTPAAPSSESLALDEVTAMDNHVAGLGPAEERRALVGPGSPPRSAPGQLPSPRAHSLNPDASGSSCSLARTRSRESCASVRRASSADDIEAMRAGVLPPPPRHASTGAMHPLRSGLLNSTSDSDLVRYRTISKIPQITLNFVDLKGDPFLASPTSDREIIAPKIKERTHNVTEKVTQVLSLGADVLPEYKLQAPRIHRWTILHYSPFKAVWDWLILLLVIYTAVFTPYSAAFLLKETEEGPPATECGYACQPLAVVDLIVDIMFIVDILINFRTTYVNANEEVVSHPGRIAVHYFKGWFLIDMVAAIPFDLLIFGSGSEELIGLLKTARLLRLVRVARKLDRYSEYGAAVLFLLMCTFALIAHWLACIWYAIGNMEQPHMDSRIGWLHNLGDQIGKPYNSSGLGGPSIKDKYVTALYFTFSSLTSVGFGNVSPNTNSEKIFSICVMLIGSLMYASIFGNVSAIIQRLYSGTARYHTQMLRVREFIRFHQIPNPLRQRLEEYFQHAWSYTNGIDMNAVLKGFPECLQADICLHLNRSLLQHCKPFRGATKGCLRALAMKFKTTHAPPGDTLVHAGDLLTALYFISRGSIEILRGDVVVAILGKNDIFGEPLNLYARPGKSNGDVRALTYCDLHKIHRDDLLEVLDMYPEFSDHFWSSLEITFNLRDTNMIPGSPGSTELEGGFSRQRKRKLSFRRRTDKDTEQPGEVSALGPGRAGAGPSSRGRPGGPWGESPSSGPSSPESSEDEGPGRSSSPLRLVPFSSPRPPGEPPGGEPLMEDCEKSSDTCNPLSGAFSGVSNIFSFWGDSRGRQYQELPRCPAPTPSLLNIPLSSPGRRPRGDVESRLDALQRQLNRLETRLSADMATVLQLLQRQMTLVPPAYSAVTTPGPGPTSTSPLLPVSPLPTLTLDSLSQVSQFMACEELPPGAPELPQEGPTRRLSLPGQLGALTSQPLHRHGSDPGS

| SMILES | hERG current change (%, negative = inhibition) at 10uM [%] |
| --- | --- |
| CCN(CC)CCN1C(=O)c2ccccc2NC1c1ccc(F)cc1 (centres unmarked) | -64.3 |
| Cc1ccc2nc(NCc3ccccc3)c(C=NCc3cccnc3)c(=O)n2c1 | 3.39 |
| Cc1ccc(C)c(S(=O)(=O)N2CCCCC2CCNC(=O)C(=O)NCc2ccco2)c1 (centres unmarked) | -21.8 |
| Cc1cc2c(cc1S(=O)(=O)Nc1ccc(OC(F)(F)F)cc1)OCC(=O)N2 | -42.5 |
| CCN(CC(=O)NCc1cccs1)C(=O)c1ccc(S(=O)(=O)Nc2ccccc2)cc1 | -15.6 |
| CCOC(=O)Nc1nc(-c2ccc(Cl)cc2Cl)cs1 | 11.7 |
| COc1cc(Cc2ccc(N)c(OC)c2)ccc1N | 11.1 |
| CC1CCc2cc(F)cc3c(O)c(C(=O)NCC4CCCO4)c(=O)n1c23 (centres unmarked) | -13.4 |
| Cc1oc(-c2ccccc2F)nc1CN1CCC(C(=O)NCc2cccnc2)CC1 | -26.7 |
| CCS(=O)(=O)Nc1ccc(C2=NN(S(=O)(=O)CC)C(c3cccs3)C2)cc1 (centres unmarked) | -9.32 |
| Cc1cccnc1NC(=O)c1ccc(Cl)c(S(=O)(=O)N2CCCCCC2)c1 | -65.5 |
| COc1ccccc1CN(CC(=O)NCc1ccc2c(c1)OCO2)C(=O)c1csnn1 | -34.2 |
| CCOCCCNC(=O)c1cc(Sc2nnc(C)s2)nc2ccccc12 | -2.23 |
| COc1ccc(NC(=O)C2CCCO2)cc1 (centres unmarked) | -0.956 |
| Cc1cc(NCCCn2ccnc2)n2ncc(-c3ccccc3)c2n1 | -67.6 |
| Cc1cccc(C)c1-n1nnnc1C(C)(C)N1CCN(N=O)CC1 | 14.7 |
| COc1ccc(C2C=C(c3ccc(Cl)cc3)Nc3nc(NC(C)=O)nn32)cc1 (centres unmarked) | -39.7 |
| c1cc2c(cc1C1CCCCC1)c1c3n2CCN=C3CCC1 | -33.9 |
| Cn1cc(/C=C2\SC(=S)N(NC(=O)c3ccccc3)C2=O)c2ccccc21 | 10.6 |
| CC(=O)NC(CC(=O)Nc1nccs1)c1ccccc1.O=C(O)C(=O)O (centres unmarked) | 1.49 |
| CCN1CCN(c2ccc(S(=O)(=O)N3CCCCC3)cc2NC(=O)/C=C/c2ccc([N+](=O)[O-])cc2)CC1 | -70.8 |
| O=C(CN1CCC(n2nnc3cc(C(F)(F)F)ccc32)CC1)Nc1ccc2c(c1)CCC2 | 1.83 |
| CC(C)CCNC(=O)C12CN(Cc3ccccc3)CC1C(c1ccc([N+](=O)[O-])cc1)=NO2 (centres unmarked) | -53.1 |

| SMILES | hERG current change (%, negative = inhibition) at 10uM [%] |
| --- | --- |
| CCCOc1ccc(C(=O)ON=C2CCN(C)CC2)cc1.Cl | -9.07 |
| CC(=O)O.CN1CCCC(CN2c3ccccc3Sc3ccccc32)C1 (centres unmarked) | -28.4 |
| O=C(Cc1cn2ccsc2n1)Nc1cccc2cnccc12 | 9.76 |
| O=C1COc2ccc(S(=O)(=O)CCC(=O)N3CCN(c4cccc(C(F)(F)F)c4)CC3)cc2N1 | -46.3 |
| CCOC(=O)c1c(CN2CCCCC2)oc2ccc(OC)cc12.Cl | -58.4 |
| CCOc1ccc(-c2c(C)n([O-])c3c([n+]2=O)CCCCC3)cc1 | 17.4 |
| CCn1c(SCC(=O)N=Nc2c(O)[nH]c3ccccc23)nc2ccccc21 | -11.9 |
| O=C(CN1CCOCC1)Nc1ccccc1Cl | -8.73 |
| CCN(CC(=O)NCc1ccc(F)cc1)C(=O)c1ccc2c(c1)OCO2 | -5.66 |
| CCOC(=O)Cc1csc(NC(=O)c2ccc3c(c2)OCO3)n1 | -22.8 |
| CC(C)CC(=O)NC(=S)Nc1nc(-c2cccc3ccccc23)cs1 | 12.7 |
| CCc1ccc(OCC(=O)N(C)C)c(Br)c1 | -7.33 |
| O=C(Cn1ncc2c3ccccc3n(Cc3ccccc3)c2c1=O)NCCCN1CCCC1=O | -29.8 |
| Cc1ccc(C)c(NC(=S)N(CCc2ccncc2)C(C)C)c1 | -42.1 |
| COc1ccc(CCN(C)CCC(=O)Nc2ccc(C)cc2)cc1OC.Cl | -64.3 |
| CCn1c(SCC(=O)N2CCOCC2)nc2sc3c(c2c1=O)CCCC3 | -5.19 |
| Cn1c(CSCc2ccc(F)cc2)nnc1SCC(=O)Nc1cccc(C(=O)O)c1 | 9.71 |
| CCOC(=O)c1c(C)[nH]c(C)c1C(=O)CSc1nnc(-c2ccco2)n1Cc1ccccc1 | -19.3 |
| COc1ccc(OCCCN2CCc3ccccc3C2)cc1.Cl | -47.5 |
| COc1ccc(C(=O)N/C(=C\c2ccc(Cl)cc2)C(=O)NCC2CCCO2)cc1 (centres unmarked) | -38 |
| CCCN1CCN(c2nc(-c3cccs3)nc3ccccc23)CC1 | -68.6 |
| O=C(Nc1cccc(S(=O)(=O)N2CCCCC2)c1)c1cc([N+](=O)[O-])ccc1N1CCOCC1 | -64.2 |
| CCOc1ccc2c(c1)C(N(CCN1CCOCC1)C(=O)Nc1ccc(OC)cc1OC)CC(C)(C)O2 (centres unmarked) | -51.9 |

| SMILES | hERG current change (%, negative = inhibition) at 10uM [%] |
| --- | --- |
| N/C(=N\OC(=O)c1cccc(C(F)(F)F)c1)c1cnccn1 | 16.7 |
| CC(C)[C@H](NC(N)=O)C(=O)NCCc1ccc(Cl)cc1Cl | -27 |
| Cc1cc(C)cc(C(=O)Nc2ccncc2)c1 | 7.83 |
| Cc1cccn2c(=O)c3cc(C#N)c(=NC(=O)c4ccccc4)n(Cc4ccco4)c3nc12 | -40.3 |
| Cc1cc(-c2cc(-c3ccc(Cl)cc3)nc(N)c2C#N)co1 | -1.55 |
| COC(=O)c1cccc(N(C(=O)CNC(=O)c2ccco2)C(C(=O)NC2CCCC2)c2ccco2)c1 (centres unmarked) | 6.89 |
| COc1ccc(/C=C(\NC(=O)c2ccccc2)C(=O)OCC2CCCN3CCCCC23)cc1OC (centres unmarked) | -40.7 |
| O=C(C1=C[C@@H](c2ccc(Br)cc2)C[C@@H](OCCCCO)O1)N1CCN(Cc2ccc3c(c2)OCO3)CC1 | -55.3 |
| COC(=O)Cc1coc2cc(OC)ccc12 | 11.9 |
| COc1ccc(Cl)cc1N(CC(=O)NC1CC1)S(=O)(=O)c1ccc(C)c([N+](=O)[O-])c1 | 11.9 |
| CCOC(=O)c1sc2ncnc(NCC(c3cccs3)N(C)C)c2c1C (centres unmarked) | 5.57 |
| COc1ccc(-c2ccc(NC(=O)c3ccco3)cc2)nn1 | 5.79 |
| CCCCCn1c(=NC(=O)c2ccco2)c(C(=O)OCC)cc2c(=O)n3ccccc3nc21 | -73.5 |
| CN1C2CCC1CC(OC(c1ccccc1)c1ccccc1N)C2 (centres unmarked) | -68.5 |
| COc1ccc(CCNC2CCCCCC2)cc1 | -4.62 |
| O=S(=O)(Nc1nnc(-c2ccccc2)s1)c1ccc(Cl)cc1 | 0.769 |
| Cc1cc(NC(=O)NC(=O)c2ccccc2F)no1 | 13.7 |
| COC(=O)CCC(=O)OC1(C)C(=O)C=C2C=C(C3CC3)N(CCCCO)C=C2C1=O (centres unmarked) | 4.26 |
| Cc1ccc(C(=O)N2CCN(c3ccc([N+](=O)[O-])c(NCc4ccco4)c3)CC2)cc1 | -50.5 |
| N#C/C(=C\c1ccccc1[N+](=O)[O-])C(=O)NC1CCCCC1 | -13.9 |
| Cc1ccc(NC(=O)CSc2ccc(-c3cccnc3)nn2)cc1 | -12.3 |
| CCOc1ccc(-n2c(=O)cc(N3CCN(c4ccc(F)cc4)CC3)[nH]c2=O)cc1 | 9.15 |
| O=C(O)c1ccccc1-c1cc2ccccc2[nH]1 | 19.7 |

| SMILES | hERG current change (%, negative = inhibition) at 10uM [%] |
| --- | --- |
| O=C(CNC(=S)N(CCCN1CCOCC1)Cc1cccs1)N1CCCC1 | 3.09 |
| Cc1cccc(OCC(=O)NCC(=O)n2nc(C)cc2C)c1 | 10.5 |
| N#Cc1ccc(COc2ccc(CCO)cc2-n2nc3ccccc3n2)cc1 | -66.6 |
| O=C(NCc1ccc(F)cc1)C(c1ccccc1)c1ccccc1 | 4.43 |
| CCn1c(N2CCN(S(=O)(=O)c3ccc(F)cc3)CC2)nc2ccccc21 | -36.2 |
| COc1ccc(-c2nc(N)n[nH]2)cc1OC | 18.9 |
| COc1ccc(Nc2nc(N)nc(CN3CCC(C)CC3)n2)cc1 | -75.4 |
| Cc1ccc2cc(CN(CCN3CCCC3)C(=O)Nc3ccccc3)c(=O)[nH]c2c1C | -57.8 |
| CC(=O)Nc1nc(COc2ccccc2)cs1 | -4.04 |
| Cc1ccc(N2CC(NC(=O)N3CCN(C(=O)c4ccco4)CC3)CC2=O)cc1 (centres unmarked) | -52.6 |
| O=S(=O)(Nc1ccc(F)cc1)N1CCCCCC1 | -15.6 |
| CC(C)NC(=O)[C@]1(C)CCC[C@@]2(C)C3CC[C@@]4(C)C[C@]3(CCC21)CC4=O (some centres unmarked) | 6.23 |
| O=C(NCc1nc2ccccc2[nH]1)C1=C[C@H](c2coc3ccccc3c2=O)C[C@H](OCc2ccc(CO)cc2)O1 | -21.5 |
| O=C(CN1CCN(c2ccccc2F)CC1)NCc1ccc(Cl)cc1 | -19.1 |
| CN1CCN(c2ccc(NC(=O)c3ccc(-c4ccc(Cl)cc4)o3)cc2)CC1 | 11.5 |
| Cl.O=C(Nc1ccc(C(=O)OC[C@@H]2CCCN3CCCC[C@H]23)cc1)c1cccc(Br)c1 | -69.3 |
| C=CCn1c(SCC2CCCCO2)nc2sc(CC)cc2c1=O (centres unmarked) | -2.19 |
| CC(=O)Nc1ccc(N2C(=O)CSC2c2ccc([N+](=O)[O-])cc2)cc1 (centres unmarked) | -11.3 |
| C/C=C/c1ccc(OCCOCCNCc2ccccc2)c(OC)c1.O=C(O)C(=O)O | -37 |
| CCCCc1cc(=O)oc2c(C)c(OCC(=O)N3C[C@H]4C[C@@H](C3)c3cccc(=O)n3C4)ccc12 | -60 |
| CC1CN(CCCCOc2cccc(Oc3ccccc3)c2)CC(C)O1.O=C(O)C(=O)O (centres unmarked) | -35.9 |
| O=C(Cn1cnc2c(oc3ccccc32)c1=O)c1ccccc1 | 2.38 |
| O=C1CCC(C(=O)N2CCCC(C(=O)c3ccc4c5c(cccc35)CC4)C2)=NN1 (centres unmarked) | -17.9 |

Reference: paper PMC4336329 (PLoS ONE, 2015)
